Some test systems named below: HCT-15 colon; HT29 colon; SNB-75 CNS; SNB-19 CNS; U251 CNS; PC-3 prostate; SK-MEL-5 melanoma; UACC-62 melanoma; LOX IMVI melanoma; SK-MEL-28 melanoma.
Common to all, as to experiment: NCI-60 one-dose screen, 48 h (100 = growth as untreated, 0 = no growth, -100 = all killed)
What all share (conditions): 10 µM unless noted

This is part of a sample that, as a whole, favours compounds with a hit. Of some 83,000 tested, about 20% had one in any assay.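 Assay: single dose, 48 h. Readout: percent growth (0 = no net growth; negative = cell death). Active: <10.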 Values without a mark were called inactive. Active and inactive are the calls of the source.

For the molecule `CC1(C)CC[C@]2(CO)CC[C@]3(C)[C@H](CC[C@@H]4[C@@]5(C)CC[C@H](O)C(C)(C)[C@@H]5CC[C@]43C)[C@H]2[C@H]1O`, the growth in the experiment with HCT-15 colon is 93.4%; with HT29 colon, 56.3%; in the experiment with SNB-75 CNS, -33.7% (active); with SNB-19 CNS, 96.1%; in the experiment with U251 CNS it was 62.3%; in the experiment with PC-3 prostate it was 68.2%. For the same molecule, the growth was 91.8% in the experiment with SK-MEL-5 melanoma, 90.6% with UACC-62 melanoma, 76.2% in the experiment with LOX IMVI melanoma and 91.2% in the experiment with SK-MEL-28 melanoma.
As to `COC(=O)c1cc(-c2cc(OC)c(OC)c(OC)c2)[nH]c1N/N=C/c1c(Cl)cccc1Cl`, the growth in the experiment with HCT-15 colon was 60%; with HT29 colon, 32.4%; in the experiment with SNB-75 CNS, 3.41% (active); in the experiment with SNB-19 CNS, 28.5%; in the experiment on U251 CNS, 14.1%; with PC-3 prostate, 12%. For the same molecule, the growth was 58.7% in the experiment on SK-MEL-5 melanoma, 34.8% in the experiment with UACC-62 melanoma, 19.2% with LOX IMVI melanoma and 30.1% with SK-MEL-28 melanoma.
Take `C[C@@H]1N=C(c2ccc(Cl)cc2Cl)Nc2nc3ccccn3c2C1=O`: the growth in the experiment with HCT-15 colon was 35.1%; in the experiment on HT29 colon it was 7.68% (active); in the experiment with SNB-75 CNS, 58.7%; in the experiment on SNB-19 CNS it was 60.8%; in the experiment on U251 CNS, 41.4%; in the experiment with PC-3 prostate it was 39.1%. The growth with SK-MEL-5 melanoma was 39.6%; with UACC-62 melanoma, 40.5%; in the experiment on LOX IMVI melanoma, 51.3%; in the experiment on SK-MEL-28 melanoma, 60.7%.
Regarding `CCCCCC(C)(O)C(C(=O)O)c1ccccc1` (stereo not given), the growth is 106% in the experiment with HCT-15 colon; 101% in the experiment on HT29 colon; 94.5% in the experiment with SNB-75 CNS; 97.1% with SNB-19 CNS; 99.2% with U251 CNS; 93.2% in the experiment on PC-3 prostate. Besides, the growth is 101% with SK-MEL-5 melanoma, 103% in the experiment with UACC-62 melanoma, 102% with LOX IMVI melanoma and 98.4% in the experiment on SK-MEL-28 melanoma.
`COC1=C(OC)C(=O)C(CCCCCCCCCCO)=C(C)C1=O`: the growth was 79.7% in the experiment with HCT-15 colon; 105% with HT29 colon; 62.1% with SNB-75 CNS; 93% in the experiment with SNB-19 CNS; 58.3% in the experiment on U251 CNS; 69.5% in the experiment with PC-3 prostate. The growth was 45% in the experiment on SK-MEL-5 melanoma, 59.4% with UACC-62 melanoma, 11.5% with LOX IMVI melanoma and 102% in the experiment with SK-MEL-28 melanoma.
For the molecule `COc1ccc(C2=NN3C(C2)c2cc(Br)ccc2OC3c2ccncc2)cc1` (stereo not given), the growth is 73.1% in the experiment with HCT-15 colon; 109% in the experiment on HT29 colon; 78.8% in the experiment with SNB-75 CNS; 81.4% in the experiment on SNB-19 CNS; 75.3% in the experiment on U251 CNS; 63.2% with PC-3 prostate. Besides, the growth in the experiment on SK-MEL-5 melanoma was 93.2%; with UACC-62 melanoma, 71.5%; with LOX IMVI melanoma, 62%; in the experiment on SK-MEL-28 melanoma, 105%.
In the case of `CCN1CCN(C(=O)[C@]23CC[C@@H](C)[C@H](C)[C@@H]2C2=CC[C@@H]4[C@@]5(C)C/C(=C/c6ccncc6)C(=O)C(C)(C)[C@@H]5CC[C@@]4(C)[C@]2(C)CC3)CC1`, the growth with HCT-15 colon was -53.2% (active); with HT29 colon, 1.6% (active); in the experiment on SNB-75 CNS it was 19.5%; in the experiment on SNB-19 CNS, 47.3%; with U251 CNS, 15.2%; in the experiment with PC-3 prostate, 19.3%. Moreover, the growth in the experiment with SK-MEL-5 melanoma is -12.3% (active); with UACC-62 melanoma it was 43.1%; with LOX IMVI melanoma it was -95.3% (active); with SK-MEL-28 melanoma it was -45.7% (active).
As to `Cc1nc2cccc(NCc3ccc(C(=O)NO)cc3)c2c(=O)n1-c1ccccc1`, the growth was 31.3% with HCT-15 colon; 26.4% in the experiment with HT29 colon; 42.6% with SNB-75 CNS; 40.8% in the experiment on SNB-19 CNS; -16.7% (active) with U251 CNS; 27% with PC-3 prostate. The growth was 8.27% (active) with SK-MEL-5 melanoma, -17.7% (active) in the experiment with UACC-62 melanoma, 26.6% in the experiment on LOX IMVI melanoma and 35.7% with SK-MEL-28 melanoma.
In the case of `COc1cccc(/C=C2\CCc3ccccc3C2=O)c1`, the growth in the experiment with HCT-15 colon is 87.2%; in the experiment on HT29 colon, 77.1%; in the experiment on SNB-75 CNS it was 97.4%; in the experiment on SNB-19 CNS, 75.7%; with U251 CNS it was 83.2%; in the experiment with PC-3 prostate it was 83.4%. Besides, the growth in the experiment with SK-MEL-5 melanoma was 76.8%; in the experiment with UACC-62 melanoma it was 80.1%; in the experiment on LOX IMVI melanoma it was 80.2%; in the experiment with SK-MEL-28 melanoma, 118%.
Turning to `N#CSCc1cc(Cl)c(CSC#N)cc1Cl`, the growth is 31.9% in the experiment with HCT-15 colon; 40.6% in the experiment on HT29 colon; 47.9% in the experiment with SNB-75 CNS; 89% in the experiment on SNB-19 CNS; 106% in the experiment with U251 CNS; 75.8% in the experiment with PC-3 prostate. For the same molecule, the growth was 48.5% in the experiment with SK-MEL-5 melanoma, 71.1% in the experiment on UACC-62 melanoma, 30.5% with LOX IMVI melanoma and 87.9% in the experiment with SK-MEL-28 melanoma.
As for `CCOC(=O)c1c(Nc2nc3ccccc3s2)sc2c1CCC(=O)C2`, the growth in the experiment on HCT-15 colon was 45.1%; with HT29 colon it was 55.4%; with SNB-75 CNS it was 74.8%; with SNB-19 CNS it was 45.8%; in the experiment with U251 CNS, 20.5%; with PC-3 prostate, 22.2%. The growth was 61.2% in the experiment with SK-MEL-5 melanoma, 43.1% in the experiment with UACC-62 melanoma, 40.1% in the experiment with LOX IMVI melanoma and 108% in the experiment with SK-MEL-28 melanoma.
As for `CCN1CCN(CCOc2ccc(CNc3ccc4nc(CCC5CCCCC5)[nH]c4c3)cc2)CC1`, the growth with HCT-15 colon is -17.7% (active); in the experiment on HT29 colon it was 8.35% (active); with SNB-75 CNS, 79.8%; in the experiment on SNB-19 CNS, 39.3%; with U251 CNS it was -19.7% (active); with PC-3 prostate it was 42%. For the same molecule, the growth is -96.5% (active) in the experiment with SK-MEL-5 melanoma, -16.4% (active) with UACC-62 melanoma, -78.6% (active) in the experiment with LOX IMVI melanoma and -88% (active) in the experiment with SK-MEL-28 melanoma.
Consider `O=c1[nH]c(CN2CCN(c3ccccc3)CC2)nc2c(Br)cc(Br)cc12`, for which the growth is 71.5% in the experiment with HCT-15 colon; 105% with HT29 colon; 95.8% in the experiment with SNB-75 CNS; 108% with SNB-19 CNS; 101% with U251 CNS; 103% in the experiment with PC-3 prostate. Further, the growth in the experiment on SK-MEL-5 melanoma is 109%; in the experiment with UACC-62 melanoma it was 84.4%; in the experiment with LOX IMVI melanoma, 99.7%; with SK-MEL-28 melanoma it was 108%.

Values taken from PubChem BioAssay (NCI).
